Screens as filed in PubChem BioAssay.
Only some compounds are listed: those with a hit (about 7.4% of all), similar ones and a draw of the others.
Rab9 promoter act – activates the Rab9 promoter; 2.8% of 320,000 active; Potency, µM (top dose mostly 9.22 µM), without a hit: top-dose activation, negative = inhibition, hits mostly activators; Huh7 Rab9 promoter-luciferase reporter, luminescence, 24 h; further: % of control where 0% means no effect; nearly all actives have a fitted effect of over 60% in size
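Promoter activation is measured as luciferase luminescence in Huh7 cells stably transfected with a Rab9 promoter–luciferase construct, following 24 h compound exposure at 37 °C and 10 min reagent incubation at ambient temperature.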
ELG1 genotoxic – genotoxicity induction in ELG1-luciferase HEK293T cells. HEK293T ELG1-luciferase reporter, luminescence, 16 h. AID 504466. Potency, µM (doses to about 46 µM), without a hit: at the top dose activity change, positive = activation, hits mostly activators. 1.3% of 330,000 active; further: % of control where 0% means no effect; nearly all actives have a fitted effect of over 60% in size
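Genotoxic stress is detected as increased luminescence from luciferase-tagged ELG1 in HEK293T cells, measured with ONE-Glo after a 16 hr treatment at 37 °C.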
SMN2 splice up – enhancers of SMN2 splice variant expression; 2.8% of 210,000 active; HEK293 SMN2-luciferase splicing reporter, luminescence, 30-36 h; AID 1458; Potency, µM (top dose mostly 46.1 µM), inactives show at the highest dose activity change, positive = activation, most hits filed as activators; further: % of control where 0% means no effect; nearly all actives have a fitted effect of over 55% in size
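HEK293 cells carry an SMN2 minigene-luciferase reporter in which exon 7 inclusion puts luciferase in frame. Cells were seeded at 2000 cells/well, attached for 10-12 hours, then exposed to compounds for 30-36 hours at 37C before ONE-Glo luminescence.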
FLuc counter – inhibits or activates purified firefly luciferase, miR-21 counter-screen; purified FLuc, Km substrates, luminescence inhibition; P08659; 6.9% of 360,000 active; Potency, µM (series often up to 57.5 µM), for the others: top-dose activity change, negative = inhibition, usual class: inhibitors;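 further: plate controls were vehicle for no effect and reference inhibitor for full effect; nearly all actives have a fitted effect of over 55% in size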
Target sequence (P08659 whole entry, looked up): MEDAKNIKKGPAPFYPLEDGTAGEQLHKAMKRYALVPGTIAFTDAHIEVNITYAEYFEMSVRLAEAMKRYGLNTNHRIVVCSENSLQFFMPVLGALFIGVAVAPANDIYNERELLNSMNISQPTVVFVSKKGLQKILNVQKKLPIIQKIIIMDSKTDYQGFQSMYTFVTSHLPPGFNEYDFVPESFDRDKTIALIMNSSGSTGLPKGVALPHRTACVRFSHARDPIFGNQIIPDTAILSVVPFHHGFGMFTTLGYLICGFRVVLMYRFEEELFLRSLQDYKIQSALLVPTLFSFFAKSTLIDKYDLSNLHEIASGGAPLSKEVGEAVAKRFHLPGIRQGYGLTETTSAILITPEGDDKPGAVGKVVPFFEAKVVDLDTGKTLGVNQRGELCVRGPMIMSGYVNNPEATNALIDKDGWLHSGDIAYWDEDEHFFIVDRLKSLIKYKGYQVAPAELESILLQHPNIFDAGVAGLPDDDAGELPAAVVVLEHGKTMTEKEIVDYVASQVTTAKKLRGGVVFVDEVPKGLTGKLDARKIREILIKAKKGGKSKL
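Purified P. pyralis luciferase (10nM final) with 10uM D-luciferin and 10uM ATP (Km levels) in 50mM Tris acetate pH 7.5, 10mM Mg acetate, 0.01% Tween-20, 0.05% BSA; qHTS 6-point titration, ~60 µM downward; luminescence read.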
NPC1 prom act – activators of NPC1 promoter. Huh7 NPC1 promoter luciferase reporter, 24 h. Potency, µM (highest dose often 9.22 µM), inactives show at the highest dose activation, hits mostly activators. 2.4% of 320,000 active. AID 485313; further: % of control where 0% means no effect; nearly all actives have a fitted effect of over 60% in size
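Compounds in DMSO were transferred onto Huh7 NPC1-luciferase reporter cells pre-incubated 2 h; after 24 h at 37 °C, Amplite reagent was dispensed and luminescence recorded 10 min later.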
Active calls of the source: *; [ ] = remark or other dose. The call rests on the fitted dose curve; in most records, active means well fitted curve in the direction sought with a large enough effect; inconclusive means small, poorly fitted or top-dose-only effect, or another doubt; inactive means no such curve, though single readings can be large; an effect the other way counts as inactive or inconclusive. Potency means the concentration at half of the fitted maximal effect.

`O=C(Nc1nc2ccc([N+](=O)[O-])cc2s1)c1c(F)cccc1F` gave Rab9 promoter act 18.8%, ELG1 genotoxic -1.1%, SMN2 splice up inconclusive, FLuc counter 8.49µM* and NPC1 prom act 22.9%.
Screening COc1ccccc1NC(=O)CCNS(=O)(=O)c1ccc2c(c1)CCCC(=O)N2 returned FLuc counter -7.1%.
Screening Cc1cc(-c2nnc(SCc3ccccn3)o2)no1 returned Rab9 promoter act 28.1%, ELG1 genotoxic 11.1%, SMN2 splice up 5.3%, FLuc counter -11.9% and NPC1 prom act 25.9%.
For COC(=O)COc1ccc2oc(-c3ccc(OC)cc3)cc(=O)c2c1 the results were SMN2 splice up 21.6% and FLuc counter inconclusive.
Screening CN1C(=O)/C(=C\c2ccco2)N=C1c1ccc(Cl)cc1Cl returned Rab9 promoter act -2.3%, ELG1 genotoxic 4.2%, FLuc counter 16.9µM* and NPC1 prom act -2.3%.
COc1ccccc1NC(=O)C(C)Sc1nc(-c2ccccc2)cn1N (stereo not given) was read as Rab9 promoter act -0.5%, ELG1 genotoxic -0.2%, FLuc counter 3.4% and NPC1 prom act 5.8%.
Screening O=C(O)[C@H](Cc1ccc(O)c([N+](=O)[O-])c1)N1C(=O)c2ccccc2C1=O returned SMN2 splice up -5.3%[9.22 µM].
Screening CCc1c(C)sc(NC(=O)Cc2ccccc2OC)c1C(=O)N1CCOCC1 returned Rab9 promoter act 14.8%, ELG1 genotoxic 0.0%, FLuc counter -2.0% and NPC1 prom act -0.6%.
`CN1CCc2c(sc3c2C(=O)NC(c2ccc(OC(=O)c4ccc(Cl)cc4)cc2)N3)C1` (stereo not given) gave SMN2 splice up -7.8% and FLuc counter -15.0%.
Screening CC1(C)CC(=O)C(N=Nc2ccc(F)cc2)=C(O)C1 returned Rab9 promoter act 21.4%, ELG1 genotoxic inconclusive, FLuc counter 15.1µM* and NPC1 prom act -1.0%.
`Cn1c(=O)n(CCOc2ccc([N+](=O)[O-])cc2)c2ccccc21` gave Rab9 promoter act 11.1%, ELG1 genotoxic 8.1%, FLuc counter inconclusive and NPC1 prom act 15.4%.
Screening CCOc1ccc(C(=O)NCCc2csc(-c3cccnc3)n2)cc1 returned FLuc counter 21.3µM*.
CCOc1ccccc1N1CC(c2nc3ccccc3n2CCCOc2ccc(OC)cc2)CC1=O (stereo not given) was read as SMN2 splice up inconclusive and FLuc counter 13.5µM*.
For COc1ccc(S(=O)(=O)N2Cc3ccccc3CC2C(=O)Nc2nccs2)cc1OC (stereo not given) the results were Rab9 promoter act 15.6%, ELG1 genotoxic 5.8µM*, SMN2 splice up 12.6µM*, FLuc counter inconclusive and NPC1 prom act 11.9%.
Screening Cc1cc(-c2nnc3n2N=C(c2ccc(-c4ccccc4)cc2)CS3)n[nH]1 returned Rab9 promoter act -7.4%, ELG1 genotoxic 0.0%, FLuc counter 16.9µM* and NPC1 prom act -0.7%.
`CCOc1ccc(-n2c(N)c(C(=O)N3CCN(C)CC3)sc2=S)cc1` gave Rab9 promoter act -2.2%, ELG1 genotoxic -2.8%, SMN2 splice up -1.3%, FLuc counter -0.1% and NPC1 prom act -0.6%.
`CC(=O)N1CCN(c2ccc(S(=O)(=O)N3CCOCC3)cc2[N+](=O)[O-])CC1` gave ELG1 genotoxic 2.4%.
CC1(C)CC(=O)C2=C(C1)N(CCN1CCOCC1)C1=C(C(=O)CC(C)(C)C1)C2c1ccc(Cl)c([N+](=O)[O-])c1 was read as Rab9 promoter act -1.7%, ELG1 genotoxic -1.2%, SMN2 splice up -6.2%, FLuc counter -1.6% and NPC1 prom act -4.8%.
Screening Brc1ccc(-c2nc3ccccc3s2)s1 returned Rab9 promoter act 1.58µM*, ELG1 genotoxic inconclusive, SMN2 splice up 14.1µM*, FLuc counter 1.07µM* and NPC1 prom act inconclusive.
`O=C(O)c1cccc(CSc2nnc(COc3ccccc3)o2)c1` gave Rab9 promoter act -0.7%, ELG1 genotoxic -1.5%, SMN2 splice up inconclusive, FLuc counter inconclusive and NPC1 prom act -3.6%.
`CCOC(=O)C1=C(CSc2nc(-c3ccccc3)ccc2C#N)OC(N)=C(C#N)C1c1ccc(OC)cc1` (stereo not given) gave Rab9 promoter act -2.9%, ELG1 genotoxic inconclusive, SMN2 splice up -4.1%, FLuc counter 15.1µM* and NPC1 prom act -1.2%.
Screening Cc1cc(/C=C(/C#N)c2nc3ccccc3[nH]2)c(C)n1-c1cc(C(=O)O)cc(C(=O)O)c1 returned Rab9 promoter act -11.7%, ELG1 genotoxic -1.6%, SMN2 splice up -4.6%, FLuc counter 16.9µM* and NPC1 prom act -1.2%.
Cc1cc(C)c(C(=O)Nc2ccc(Br)c(C(F)(F)F)c2)c(C)c1 was read as Rab9 promoter act -4.7%, ELG1 genotoxic -9.9%, SMN2 splice up -39.1%, FLuc counter -3.8% and NPC1 prom act -0.9%.
COc1ccc2c(c1OC)C(=O)OC2Nc1nc(-c2cc3ccccc3oc2=O)cs1 (stereo not given) was read as Rab9 promoter act 0.447µM*, ELG1 genotoxic inconclusive, SMN2 splice up 2.24µM*, FLuc counter 8.49µM* and NPC1 prom act 0.891µM*.
For CCOc1ccc(-c2nc(CSCC(=O)NCC3CCCO3)c(C)o2)cc1 (stereo not given) the results were Rab9 promoter act 2.9%, ELG1 genotoxic -0.1%[9.26 µM], FLuc counter 16.9µM* and NPC1 prom act -0.1%.
Screening COc1cccc(-c2cc(=O)c3ccc(OC)cc3o2)c1 returned SMN2 splice up 12.6µM*.
`CC(=O)c1cccc2c(O)c(C3=Nc4ccccc4C3=O)[nH]c12` gave Rab9 promoter act 0.631µM*, ELG1 genotoxic inconclusive, SMN2 splice up 0.562µM*, FLuc counter 3.38µM* and NPC1 prom act 2.82µM*.
Screening CCn1c(COc2ccccc2OC)nc2ccccc21 returned Rab9 promoter act 4.1%, ELG1 genotoxic 8.6%, FLuc counter 16.9µM* and NPC1 prom act 5.0%.
`CCCCOC(=O)c1ccc(NC(=O)c2ccoc2C)cc1` gave Rab9 promoter act inconclusive, ELG1 genotoxic 20.6µM*, SMN2 splice up inconclusive, FLuc counter inconclusive and NPC1 prom act 20.6%.
`Cc1cc(NC(=O)Cc2ccccc2[N+](=O)[O-])no1` gave Rab9 promoter act 2.1%, ELG1 genotoxic -2.6%, FLuc counter 0.4% and NPC1 prom act 3.2%.
Screening CCN(CC)S(=O)(=O)c1cc(C(=O)N=c2sccn2C)ccc1OC returned Rab9 promoter act 3.0%, ELG1 genotoxic 1.2%, FLuc counter 3.3% and NPC1 prom act -0.1%.
Screening C/C(=N\NC(=O)c1cccc(S(=O)(=O)N2CCCC2)c1)c1ccc(OCC(=O)N(C)C)cc1 returned Rab9 promoter act -4.0%, ELG1 genotoxic 0.8%, FLuc counter -3.6% and NPC1 prom act -1.0%.
